# Assay results taken from PubChem BioAssay.
# Values joined by “and” are separate entries in the source; they are usually repeats but may differ in a detail not shown here. Equal values may be shown once. Active and inactive are the calls of the source.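 How the source made its calls, unless noted: active means compounds that lower viability of the colon cancer cells in the luminescence readout, with no numeric limit stated; inactive means the rest.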
# Assays:
# [1] = compounds altering viability of human ES cells (AID 493140; call rule not given here;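 further: cells exposed to compounds for four days before counting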); settings: human embryonic stem cell survival screen; stronger effect = higher value
# [2] = stimulators of insulin release from INS-1E, primary screen, cell-based, 5 mM glucose, NPC library (AID 1117329;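 active means compound raises insulin release from rat beta cells at 5 mM glucose, no numeric limit stated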); settings: rat INS-1E insulin secretion, at 10 µM, stronger effect = higher value
# [3] = growth inhibition of GSK3B-pretreated HCT116 cells – cell-based, CellTiter-Glo, 0.2 to 20 µM (AID 1117336;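 active means compounds lowering colon cancer cell viability after pretreatment blocking the GSK3B kinase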); settings: HCT116 viability after GSK3B inhibitor, at 20 µM, stronger effect = higher value
# [4] = inhibition of endothelial tube formation, primary screen, imaging, VEGF stimulated, CD31 staining, tube area, NPC library (AID 1117340;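 active means compound that reduces growth-factor-driven endothelial tube area in a mixed cell culture, no cutoff stated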); settings: VEGF-stimulated ADSC/ECFC co-culture, at 10 µM, stronger effect = higher value
# [5] = GLP1 release stimulators, primary, NCI-H716, NPC library (AID 1117341;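 active means compound raises GLP1 secretion from the human gut endocrine cells, with no numeric limit stated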); settings: NCI-H716 cells, at 10 µM, stronger effect = higher value
# [6] = HCT116 colon cancer cell growth inhibition, primary screen, CellTiter-Glo luminescence, NPC library (AID 1117342;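 active means compounds that lower survival of HCT116 colon cancer cells in the luminescence readout, no numeric limit stated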); settings: at 20 µM (top of the series)
# [7] = reduced SW480 viability measured with CellTiter-Glo, NPC library, primary (AID 1117343); settings: CellTiter-Glo luminescence; at 20 µM (top of the series) unless noted
# [8] = NPC library primary testing for decreased DLD-1 cell viability via CellTiter-Glo (AID 1117346;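 active means compounds that lower survival of DLD-1 colon cancer cells in the luminescence readout, no cutoff given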); settings: DLD-1 viability, CellTiter-Glo luminescence; at 20 µM (top of the series)
# [9] = target: 6-phosphogluconate dehydrogenase, decarboxylating (Homo sapiens) (UniProt P52209); experiment: inhibition of human phosphogluconate dehydrogenase – biochemical, recombinant enzyme, NADPH absorbance, primary screen (AID 1159550;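 active means at least 20% inhibition of 6-phosphogluconate dehydrogenase activity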); settings: recombinant 6PGD, NADPH absorbance 341 nm; at 10 µM; stronger effect = higher value
# 6-phosphogluconate dehydrogenase, decarboxylating (Homo sapiens), sequence (P52209 whole entry, looked up): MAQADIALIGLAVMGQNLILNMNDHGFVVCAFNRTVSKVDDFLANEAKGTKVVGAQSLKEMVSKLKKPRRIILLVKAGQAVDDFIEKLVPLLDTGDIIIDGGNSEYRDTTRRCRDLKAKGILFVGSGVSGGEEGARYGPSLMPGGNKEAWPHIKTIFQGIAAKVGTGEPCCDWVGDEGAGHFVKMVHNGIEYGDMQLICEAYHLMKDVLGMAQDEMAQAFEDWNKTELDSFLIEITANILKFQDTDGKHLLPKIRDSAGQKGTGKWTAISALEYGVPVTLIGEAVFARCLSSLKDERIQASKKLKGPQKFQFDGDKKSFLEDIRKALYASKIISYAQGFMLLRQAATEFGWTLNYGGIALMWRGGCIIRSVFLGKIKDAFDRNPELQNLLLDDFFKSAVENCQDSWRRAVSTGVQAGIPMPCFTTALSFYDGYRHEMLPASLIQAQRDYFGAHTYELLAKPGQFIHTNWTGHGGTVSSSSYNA
# [10] = modulation of C. elegans fzo-1 (AID 1259413; call rule not given here;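 further: fzo-1 mutant C. elegans worms in liquid wells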); settings: C. elegans fzo-1 modulator screen, mean read-out; stronger effect = higher value
# [11] = EMT-state selective cytotoxicity in co-culture – imaging, PC-3E GFP, TEM4-18 mCherry, primary screen (AID 1345086;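 active means compounds killing one labelled cell type while sparing the other, by normalised counts and ratio limits, not self-fluorescent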;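 further: cells exposed to compound for 72 h before imaging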;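 on red/green cell ratio (normalised): normalised mesenchymal count divided by normalised epithelial count so high means epithelial killing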); settings: PC-3E GFP / TEM4-18 mCherry co-culture, imaging cell counts, at 1 µM
# [12] = viability loss with induced miR-34 in A549 – imaging, A549 dox-inducible miR-34, nuclei and caspase counts, primary screen (AID 1347080;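 active means compounds whose cell count with miR-34 switched on is under 0.7 times the count with it off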); settings: A549 miR-34 inducible, Hoechst nuclei count, 48 h
# [13] = MELAS cybrid and Rieske KO viability enhancers – cell-based, MELAS cybrids, Rieske KO mouse fibroblasts, CellTiter-Glo, primary screen (AID 1508586;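 active means mean z-score across replicates of 1.96 or higher in either the MELAS or the Rieske mutant cell line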;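 further: z relative to plate mean and SD of compound and empty wells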); settings: low glucose
# [14] = target: NAD(+) hydrolase SARM1 (Homo sapiens) (UniProt Q6SZW1); experiment: blocking NAD cleavage by SARM1 SAM-TIR – cell lysate, NAD-Glo luminescence (AID 1508614;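 active means compound whose remaining NAD level is above about 45 nM, limit read from the data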); settings: SAM-TIR HEK293T lysate NADase, at 1 µM, stronger effect = higher value
# NAD(+) hydrolase SARM1 (Homo sapiens), sequence (Q6SZW1 whole entry, looked up, the tested form may be a part): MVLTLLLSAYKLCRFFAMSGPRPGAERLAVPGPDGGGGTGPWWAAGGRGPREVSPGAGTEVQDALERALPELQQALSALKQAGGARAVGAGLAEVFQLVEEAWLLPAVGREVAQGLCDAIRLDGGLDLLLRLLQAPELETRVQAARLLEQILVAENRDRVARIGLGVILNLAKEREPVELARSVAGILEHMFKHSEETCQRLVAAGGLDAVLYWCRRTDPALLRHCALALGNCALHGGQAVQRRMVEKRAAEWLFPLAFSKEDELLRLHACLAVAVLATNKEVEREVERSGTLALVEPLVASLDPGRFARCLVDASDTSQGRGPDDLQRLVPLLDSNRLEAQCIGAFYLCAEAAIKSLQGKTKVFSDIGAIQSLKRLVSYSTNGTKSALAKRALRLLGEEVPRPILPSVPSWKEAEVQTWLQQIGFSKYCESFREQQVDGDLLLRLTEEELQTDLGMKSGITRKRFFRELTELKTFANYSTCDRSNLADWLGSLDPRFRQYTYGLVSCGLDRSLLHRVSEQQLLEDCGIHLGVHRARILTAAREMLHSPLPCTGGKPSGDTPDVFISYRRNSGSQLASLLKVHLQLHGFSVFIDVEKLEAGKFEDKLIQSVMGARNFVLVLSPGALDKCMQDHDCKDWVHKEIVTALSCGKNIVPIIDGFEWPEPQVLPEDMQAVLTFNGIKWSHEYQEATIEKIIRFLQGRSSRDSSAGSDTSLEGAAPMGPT
# [15] = target: Mitogen-activated protein kinase 7 (Homo sapiens) (UniProt Q13164); experiment: Gal4-ERK5 driven luciferase induction – cell-based, HTS, primary screen (AID 1508626;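 active means luciferase signal above three times the same-plate solvent-only control wells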;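 further: luciferase driven by Gal4-ERK5 fusion binding five Gal4 sites before minimal TATA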); settings: HeLa Gal4-ERK5 transactivation, 18 h, at 5 µM, stronger effect = higher value
# Mitogen-activated protein kinase 7 (Homo sapiens), sequence (Q13164 whole entry, looked up, the tested form may be a part): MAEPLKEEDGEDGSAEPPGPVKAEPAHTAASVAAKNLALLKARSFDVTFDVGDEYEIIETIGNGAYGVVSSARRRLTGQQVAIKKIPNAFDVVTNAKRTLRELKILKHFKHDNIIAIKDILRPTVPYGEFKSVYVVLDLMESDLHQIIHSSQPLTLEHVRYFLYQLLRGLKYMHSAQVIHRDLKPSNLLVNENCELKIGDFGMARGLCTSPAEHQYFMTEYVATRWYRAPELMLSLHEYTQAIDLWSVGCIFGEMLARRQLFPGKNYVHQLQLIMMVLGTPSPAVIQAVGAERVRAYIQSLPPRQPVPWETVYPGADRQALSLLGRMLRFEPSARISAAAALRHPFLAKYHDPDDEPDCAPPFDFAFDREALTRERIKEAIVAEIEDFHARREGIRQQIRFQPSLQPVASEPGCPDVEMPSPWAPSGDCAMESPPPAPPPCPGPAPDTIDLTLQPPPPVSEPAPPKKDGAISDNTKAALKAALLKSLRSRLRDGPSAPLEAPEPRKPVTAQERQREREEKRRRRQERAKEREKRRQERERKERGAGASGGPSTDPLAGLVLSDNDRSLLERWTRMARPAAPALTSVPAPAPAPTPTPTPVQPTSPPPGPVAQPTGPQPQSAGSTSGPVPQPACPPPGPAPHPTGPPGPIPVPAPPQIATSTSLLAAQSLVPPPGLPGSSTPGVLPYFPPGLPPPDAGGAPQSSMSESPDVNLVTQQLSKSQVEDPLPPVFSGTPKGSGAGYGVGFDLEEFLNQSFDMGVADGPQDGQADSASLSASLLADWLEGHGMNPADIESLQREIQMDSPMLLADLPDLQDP
# [16] = Wnt pathway potentiators raising nuclear beta-catenin – imaging, WNT3A-conditioned medium, mouse C2C12, NPC library, primary screen (AID 1117326; in the data active means nuclear beta-catenin stimulation mostly above about 4.2%, no sharp cut-off; inactive means mostly below about 10%); settings: stronger effect = higher value
# [17] = galactose survival enhancers in mitochondrial complex I cybrids – cell-based, galactose medium, ATP luminescence, primary screen (AID 1645843;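 active means z-score of at least 1.8 in each of two replicates, scored against plate mean and spread of sample wells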;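 further: positive z means more ATP and so rescue of galactose-driven cybrid death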); settings: complex I mutant cybrid cells, 72 h, stronger effect = higher value
# [18] = P. berghei load reduction in hepatocytes – cell-based, HepG2, luciferase luminescence, HepG2 viability, primary screen (AID 624349; in the data active means parasite load remaining mostly below about 12%, no sharp cut-off; inactive means mostly above about 10%;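 further: 100% = mean of DMSO negative control wells on the same plate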); settings: P. berghei liver stage in HepG2, luciferase luminescence, concentration not given here; parasite load remaining: stronger effect = lower value; viability: measured here: HepG2 viability without parasites
# [19] = stronger effect = lower value, cell number ratio, induced over uninduced
# [20] = measured here: relative caspase fold change +Dox/-Dox
# [21] = measured here: total cells with miR-34 induction, stronger effect = lower value
# [22] = measured here: total cells without miR-34 induction
# [23] = MELAS cybrid survival, CellTiter-Glo 48 h, stronger effect = higher value
# [24] = Rieske KO mouse fibroblast survival, CellTiter-Glo 72 h
structure (smiles),measurement,setting,value
O=C1CN(/N=C/c2ccc([N+](=O)[O-])o2)C(=O)N1,survival,[1],10.8 (inactive)
same,insulin secretion stimulation,[2],-2.7% (inactive)
same,viability decrease,[3],26.8% (inactive)
same,tube area decrease,[4],-36% (inactive)
same,GLP1 secretion stimulation,[5],-0.3% (inactive)
same,inhibition of viability,[6],18.2% (inactive)
same,viability decrease (inhibition),[7],46.4% (active)
same,viability decrease (inhibition),[8],8.55% (inactive)
same,inhibition,[9],-10.5% (inactive)
same,mean signal,[10],245 (inactive)
same,red/green cell ratio (normalised),"[11]; actives lie on both sides, counts scaled to control wells, 1 = unselective",0.97 (inactive)
same,normalised cell number,[11]; measured here: epithelial PC-3E GFP cell survival,1.08
same,normalised cell number,[11]; measured here: mesenchymal TEM4-18 mCherry cell survival,1.05
same,fold change,[12]; [19],0.928 (inactive) and 0.958 (inactive)
same,fold change,[12]; [20],1.23 and 1.67
same,cell count,[12]; [21],8440 and 12500
same,cell count,[12]; [22],9100 and 13100
same,z-score,[13]; [23],-2.68 (inactive)
same,z-score,[13]; [24],-2.1
same,remaining NAD,[14],10 nM (inactive)
same,luciferase signal,[15],40 AU (inactive)
CCN(CC)CC(=O)Nc1c(C)cc(C)cc1C,insulin secretion stimulation,[2],-0.3% (inactive)
same,viability decrease,[3],-7.6% (inactive)
same,tube area decrease,[4],7.2% (inactive)
same,GLP1 secretion stimulation,[5],-3.6% (inactive)
same,inhibition of viability,[6],4.6% (inactive)
same,viability decrease (inhibition),[7],6% (inactive)
same,viability decrease (inhibition),[8],-2% (active)
COc1ccccc1N1CCN(CCCCNC(=O)c2ccc(-c3ccc(C(C)=O)cc3)cc2)CC1,nuclear beta-catenin stimulation,[16]; at 10 µM,9.8% (inactive)
same,nuclear beta-catenin stimulation,"[16]; stimulation, at 2 µM",9.2%
same,viability decrease,[3],55.6% (active)
same,inhibition of viability,[6],51.4% (active)
same,viability decrease (inhibition),[7],69.7% (active)
same,viability decrease (inhibition),[8],13.8% (inactive)
same,fold change,[12]; [19],0.929 (inactive)
same,fold change,[12]; [20],0.93
same,cell count,[12]; [21],8920
same,cell count,[12]; [22],9600
same,z-score,[17],-0.635 (inactive)
CC(=O)OC1CC[C@@]2(C)C(CC[C@]3(C)C2CCC2C4CC(C)(C)CCC4(C(=O)O)CC[C@]23C)C1(C)C (stereo partly specified),inhibition,[9],5.8% (inactive)
C[C@@H](O[C@H]1OCCN(Cc2n[nH]c(=O)[nH]2)[C@H]1c1ccc(F)cc1)c1cc(C(F)(F)F)cc(C(F)(F)F)c1,parasite load remaining,[18],26.3% (inactive)
same,viability,[18],67.5%
same,insulin secretion stimulation,[2],1.6% (inactive)
same,viability decrease,[3],99% (active)
same,tube area decrease,[4],108% (active)
same,GLP1 secretion stimulation,[5],-2.9% (inactive)
same,inhibition of viability,[6],97.5% (active)
same,viability decrease (inhibition),[7],102% (active)
same,viability decrease (inhibition),[8],100% (active)
same,fold change,[12]; [19],0.959 (inactive)
same,fold change,[12]; [20],1.18
same,cell count,[12]; [21],9050
same,cell count,[12]; [22],9430
same,z-score,[13]; [23],0.822 and 0.307 (inactive)
same,z-score,[13]; [24],2.09 and 0.201
same,z-score,[17],-0.16 (inactive)
